These results are taken from PubChem BioAssay AID720517 (National Center for Advancing Translational Sciences (NCATS), 2013).

The nature of this test: qHTS for Inhibitors of Cell Surface uPA Generation: FP59 Counterscreen for Cherry-picked Compounds.

Records with an inconclusive call do not appear. Entries that show only a call come without a potency. Active and inactive are the calls of the source. Calls follow the shape of the dose curve; as a rule, active = well fitted activation curve with a large enough effect; inconclusive = small, poorly fitted or top-dose-only effect; inactive = flat fitted curve, though single readings scatter.

In the case of `CC1(C)CC2(CC(c3ccccc3)Oc3cc(O)ccc32)NC(=S)N1` (stereo not drawn), the Potency result is “inactive”.

As to `O=C(COc1ccccc1F)NCC(c1ccc(F)cc1)N1CCOCC1` (stereo not drawn), the Potency entry was “inactive”.

For the compound `Clc1ccccc1N1CCN(c2ncnc3nc[nH]c23)CC1`, the Potency result was “inactive”.

Regarding `CCOC(=O)C1CCN(S(=O)(=O)c2c[nH]c(=O)[nH]c2=O)CC1`, the Potency result is “inactive”.

Regarding `O=C(O)CCc1nn2c3ccccc3n(CC(=O)O)c2nc1=O`, the Potency result was “inactive”.

Turning to `Cc1cc(=O)[nH]c(=S)[nH]1`, the Potency entry was “inactive”.

`O=C(NCCCn1ccnc1)C(=O)NCC(c1cccnc1)N1CCN(c2ccc(F)cc2)CC1` (stereo not drawn): the Potency result is “inactive”.

On to `C[n+]1c2cc(N)ccc2cc2ccc(N)cc21`, for which the Potency result was “inactive”.

For `COc1cc(SC)ccc1C(=O)OCc1nc2ccsc2c(=O)[nH]1`, the Potency result is “inactive”.

As to `O=C1NCCN1C(=O)N(c1ccccc1)c1ccccc1`, the Potency result was “inactive”.

As for `CCN(CC)c1ccc(C=NCCc2ccc(S(N)(=O)=O)cc2)cc1`, the Potency entry was “inactive”.

For `CC1(CC(=O)N/N=C/c2cc(Br)c(O)cc2O)OCCO1`, the Potency result is “inactive”.

Consider `COc1ccc(C2=NOC(CNC(N)=S)C2)cc1` (stereo not drawn), for which the Potency result was “inactive”.

On to `O=C(NCc1ccc2c(c1)OCO2)c1ccccn1`, for which the Potency entry is “inactive”.

As to `O=c1ccc(S(=O)(=O)N2CCCC2)c[nH]1`, the Potency result is “inactive”.

Turning to `O=C(Cc1n[nH]c(=O)c2ccccc12)Nc1cccc(S(=O)(=O)N2CCCCCC2)c1`, the Potency entry was “inactive”.

Regarding `Cc1cc(C)n(CCCNC(=O)c2ccc(C)o2)n1`, the Potency entry is “inactive”.

Take `Cn1cccc1Cc1nnc(SCC(=O)Nc2ccc3c(c2)OCCO3)n1-c1ccc(F)cc1`: the Potency result was “inactive”.

For `C=CC1=C(C(=O)O)N2C(=O)[C@@H](NC(=O)/C(=N\O)c3csc(N)n3)[C@H]2SC1` (stereo in doubt), the Potency entry was “inactive”.

Consider `CCOc1ccccc1C(=O)NC1CCN(CC(=O)Nc2cc(OC)ccc2OC)CC1`, for which the Potency entry was “inactive”.

Take `CCCNC(=O)C1CCC(CNS(=O)(=O)c2ccc3c(c2)CC(C)N3C(C)=O)CC1` (stereo not drawn): the Potency result is “inactive”.

With `CC(C)NCC1CCc2cc(CO)c([N+](=O)[O-])cc2N1` (stereo not drawn), the Potency result was “inactive”.

For `COc1ccc(CNC(=O)C2(CC3CC(c4ccccc4)=NO3)CCNCC2)cc1` (stereo not drawn), the Potency entry was “inactive”.

Consider `Cc1ccc(/C=C/C(=O)O)cc1S(=O)(=O)N1CCc2ccccc21`, for which the Potency entry was “inactive”.

As to `Cc1ccccc1C(=O)Nc1ccccc1N1CCCCC1`, the Potency result was “inactive”.

For `COc1ccc2[nH]cc(S(=O)(=O)c3ccc(C(C)C)cc3)c(=O)c2c1`, the Potency entry was “inactive”.

As to `CCC1(C)NC(=O)N(CC(=O)Nc2sc3c(c2C(N)=O)CCC3)C1=O` (stereo not drawn), the Potency result was “inactive”.

On to `CCn1c(CNc2ccc(F)cc2)nnc1SCC(=O)Nc1ccccc1OC`, for which the Potency result was “inactive”.

Turning to `Cc1cc(C)nc(N2N=C(C(F)(F)F)CC2=O)n1`, the Potency entry was “inactive”.

For `Fc1ccc(CNc2ccccn2)cc1`, the Potency result is “inactive”.

On to `O=C(NCCCn1cccn1)C1CCC(=O)N(Cc2ccccc2F)C1` (stereo not drawn), for which the Potency result was “inactive”.

As for `Cc1cc(SCc2ccc(Cl)cc2)nc(=O)[nH]1`, the Potency entry was “inactive”.

`CC(=O)Nc1sc(C)c(C)c1C(=O)OCC(=O)NC(C)c1ccccc1` (stereo not drawn): the Potency result is “inactive”.

`O=C(CCCOc1ccc(Cl)cc1Cl)NCc1ccncc1`: the Potency result was “inactive”.

Consider `CCOC(=O)C1CCN(CC(=O)Nc2cc(C)nn2-c2nc3ccccc3s2)CC1`, for which the Potency entry was “inactive”.

As to `Cc1cc(C)n2c(SCC#N)nnc2n1`, the Potency entry was “inactive”.

Regarding `COCCN(C(=O)CSc1nnc(-c2ccncc2)n1C)c1c(N)n(CC(C)C)c(=O)[nH]c1=O`, the Potency result is “inactive”.

Consider `CCCC1=NN(C(=O)Cc2ccc(OC)cc2)C(O)(C(F)(F)F)C1` (stereo not drawn), for which the Potency entry is “inactive”.

On to `O=C(NCCS(=O)(=O)N1CCC2(CC1)OCCO2)c1ccc(F)cc1`, for which the Potency entry was “inactive”.

For the compound `CC(C)NC(=O)CN1CCC(c2nc3ccccc3[nH]2)CC1`, the Potency result was “inactive”.

`CCC(NC(=S)NCc1ccc(F)cc1)c1ccccc1` (stereo not drawn): the Potency result is “inactive”.

In the case of `O=C(c1cc(COc2c(F)cccc2F)on1)N1CCc2ccccc2C1`, the Potency result was “inactive”.

Turning to `COc1ccccc1CCNC(=O)C(=O)NCC1OCCN1S(=O)(=O)c1ccc(OC)c(OC)c1` (stereo not drawn), the Potency entry is “inactive”.

Consider `O=C(CN1CCOC1=O)N1CCCC(Nc2ccc(F)c(F)c2)C1` (stereo not drawn), for which the Potency result is “inactive”.

As to `Cc1cccc(NC(=O)C2CCCN(S(=O)(=O)c3ccc4[nH]c(=O)ccc4c3)C2)c1` (stereo not drawn), the Potency entry was “inactive”.

Turning to `CC(=O)c1cccc(NC(=O)N2C3CCC2CC(O)(c2cccnc2)C3)c1` (stereo not drawn), the Potency result was “inactive”.

For the compound `CS(=O)(=O)N1CCC(C(=O)Nc2ccccc2)CC1`, the Potency result was “inactive”.

Turning to `COc1ccc(N(CN2C(=O)c3ccccc3C2=O)C(=O)C(C)C)cc1`, the Potency entry is “inactive”.

As to `CCOCCCn1c(SCC(=O)Nc2oc(C)c3c(C)n[nH]c(=O)c23)nc2ccccc2c1=O`, the Potency entry is “inactive”.

As to `CC1=CC(C)C(C[N+]2(C)CCCCC2)C(C)C1` (stereo not drawn), the Potency result was “inactive”.

With `Nc1cc(=O)[nH]c(SCC(=O)Nc2cccc([N+](=O)[O-])c2)n1`, the Potency result is “inactive”.

As to `O=C(COc1ccc(C(=S)N2CCOCC2)cc1)N1CCOCC1`, the Potency entry is “inactive”.

Regarding `Cc1cccc(C(=O)Nc2cc(=O)n(C)c(=O)n2C)c1`, the Potency entry was “inactive”.

Take `N#Cc1cccc(NC(=O)Cn2cnc(S(=O)(=O)N3CCOCC3)c2)c1`: the Potency entry was “inactive”.

On to `Fc1cccc(Cl)c1CSc1ccc(-c2cccnc2)nn1`, for which the Potency entry is “inactive”.

For the compound `COc1ccc(C(=O)NCC(=O)N/N=C/c2c(C)[nH]c3ccccc23)cc1`, the Potency entry is “inactive”.

As for `O=C(NNC(=O)c1ncc(Cl)c(Cl)c1Cl)c1ccc(F)cc1`, the Potency result is “inactive”.

`COc1cc(C(=O)Nc2nnc(C)s2)cc(OC)c1OC`: the Potency entry is “inactive”.

On to `CC(Sc1nnc2ccccn12)C(=O)NCc1ccc2c(c1)OCO2` (stereo not drawn), for which the Potency result is “inactive”.

For the compound `S=C(Nc1ccccc1Oc1ccccc1)NC1CCCC1`, the Potency entry was “inactive”.

`C[C@]12CCC(O)CC1CCC1C2CC[C@]2(C)C(c3cc(C(F)(F)F)n[nH]3)CCC12` (stereo partly drawn): the Potency entry is “inactive”.

Consider `Cc1ccc(Nc2nc(Cl)c(C=O)s2)cc1`, for which the Potency entry was “inactive”.

As to `NC(=O)c1cc2c3ccccc3ccn2c1-c1ccccc1`, the Potency result is “inactive”.

Take `O=C(COC(=O)C1CC2C=CC1C2)NCc1ccccc1Cl` (stereo not drawn): the Potency result was “inactive”.

For the compound `Cn1c(SCC(=O)NCCc2ccccc2)ncc(C(=O)Nc2ccc(F)cc2)c1=O`, the Potency entry was “inactive”.

With `COc1cccc2c1Oc1ncccc1N(C(=O)CCC(=O)NCc1ccc(C)cc1)C2`, the Potency result was “inactive”.

`Cc1cc(C)cc(NC(=O)COC(=O)CCn2c(C)csc2=O)c1`: the Potency entry is “inactive”.

As for `Cc1ccc(-c2cc(C(=O)NCC3CCCO3)no2)cc1` (stereo not drawn), the Potency entry is “inactive”.

For `COCCNC(=O)C(c1c[nH]c2ccccc12)N(C(=O)c1snc(C(N)=O)c1N)c1cccc(OC)c1` (stereo not drawn), the Potency result was “inactive”.

`COC(=O)C1=CN(Cc2ccc(F)cc2)C=C(C(=O)OC)C1c1ccc(O)c(OC)c1`: the Potency entry is “inactive”.

With `CCOc1ccccc1N(CC(=O)Nc1ccc(OC)cc1)S(=O)(=O)c1ccccc1`, the Potency result was “inactive”.

In the case of `c1csc(CN2CCOCC2)c1`, the Potency result is “inactive”.

As for `CCC(=O)N(Cc1cc2ccc(C)cc2[nH]c1=O)c1ccccc1OC`, the Potency entry was “inactive”.

Turning to `CCOC(=O)CC(=O)CSc1nc2c(C)c(C)ccc2cc1C`, the Potency entry is “inactive”.

With `CCCN1CCN(CC(=O)Nc2nncs2)CC1`, the Potency result is “inactive”.

Consider `Cc1ccc(C(CC(=O)N2CCCC2)c2ccccc2)c(O)c1` (stereo not drawn), for which the Potency entry was “inactive”.

In the case of `CN(CC(=O)N(C)CC(=O)Nc1c(Cl)cccc1Cl)Cc1ccccc1F`, the Potency result is “inactive”.

On to `O=C(O)CNC(=S)N(Cc1ccccc1)Cc1cccnc1`, for which the Potency entry is “inactive”.

In the case of `COc1cc(/C=N/NC(=O)Cc2csc(C)n2)ccc1OCC(C)C`, the Potency entry was “inactive”.

As to `O=C(Nc1cccc(NC(=O)c2ccc(F)cc2)c1)c1ccc(F)cc1`, the Potency entry is “inactive”.

`COc1cccc(NC(=S)NCc2ccc3c(c2)cc(C)n3C)c1`: the Potency result was “inactive”.

Regarding `CC(C)CN(C(=O)CN1CCC(C)CC1)c1c(N)n(CC(C)C)c(=O)[nH]c1=O`, the Potency entry is “inactive”.

On to `CC(C)c1ccc(SCc2noc(C(=O)NCC3CCCO3)c2C(=O)O)cc1` (stereo not drawn), for which the Potency result was “inactive”.

For `CC1CC(C)CN(CCCNC(=O)CN2C(=O)CSc3ccc(S(=O)(=O)N4CCOCC4)cc32)C1` (stereo not drawn), the Potency entry is “inactive”.

Consider `CC(C)(C)NC(=O)C(c1cccs1)N(C(=O)c1csnn1)c1ccccc1F` (stereo not drawn), for which the Potency result is “inactive”.

For `COC(=O)C(CCSC)NC(=O)Cn1ncc2c(=O)oc3ccccc3c21` (stereo not drawn), the Potency entry is “inactive”.

As to `CCN(CC(=O)NCc1ccc(F)cc1)CC(=O)Nc1ccccc1-c1ccccc1`, the Potency result is “inactive”.

For `O=c1[nH]c(SCc2cccc(Cl)c2)nc2ccccc12`, the Potency result is “inactive”.

As for `Cc1ccccc1OCCC(=O)NNC(=O)c1ccccc1F`, the Potency entry was “inactive”.

With `C/C=C/C(=O)Nc1cccc(C2=NOC3(C2)C[C@@H](C(N)=O)N(C(=O)c2cc([N+](=O)[O-])cc([N+](=O)[O-])c2C)C3)c1` (stereo partly drawn), the Potency entry is “inactive”.

As for `O=C(C[C@@H]1C/C=C\C[C@H](Cc2ccc(F)cc2)C(=O)OC[C@H]2CCCN2C1=O)N[C@H](CO)Cc1ccccc1`, the Potency result was “inactive”.

`COc1ccc([C@@H]2[C@@H]3C(=O)N(C(C)(C)C)C(=O)[C@@H]3[C@]3(C)C(=O)N(c4cccc(Cl)c4)C(=O)N23)cc1`: the Potency result was “inactive”.

On to `O=C(CSc1nnnn1-c1cccc(F)c1)Nc1nc2ccccc2s1`, for which the Potency entry is “inactive”.

In the case of `CC(C)C(NC(=O)Cc1ccccc1)C(=O)N1CCN(c2cccc(Cl)c2)CC1` (stereo not drawn), the Potency entry was “inactive”.

Regarding `Brc1ccsc1/C=N/Nc1ccccc1`, the Potency result is “inactive”.

Turning to `CC(C)C(=O)Nc1nnc(SCc2cccc(F)c2)s1`, the Potency result was “inactive”.

With `COc1cc(/C=C(/C#N)C(=O)Nc2ccccc2)ccc1OCc1ccc(C(=O)O)cc1`, the Potency result was “inactive”.

Turning to `O=C1C=C(NNC(=O)c2ccncc2)CC(c2ccccc2)C1` (stereo not drawn), the Potency result is “inactive”.

`O=C(CCc1ccccc1)NNC(=O)c1cccc(F)c1`: the Potency entry is “inactive”.

As for `O=C(NCCN1CCOCC1)c1ccc2c(c1)N(Cc1ccc(Cl)cc1)CCS2`, the Potency entry is “inactive”.

On to `CCCCN(CC(=O)Nc1cccc(S(=O)(=O)N2CCCC2)c1)Cc1nc2ccccc2c(=O)[nH]1`, for which the Potency result was “inactive”.

Regarding `CCOC(=O)[C@H]1[C@H]2COc3ccc(Br)cc3[C@@H]2N2C(=O)c3c(C)cc(C)cc3NC(=O)[C@@]12C`, the Potency entry is “inactive”.

Consider `CCOCc1nnc(NC(=O)C2CCN(C(=O)C3CC(=O)N(c4ccc(C)cc4)C3)CC2)s1` (stereo not drawn), for which the Potency entry is “inactive”.

Consider `Cn1c(=O)c2c(ncn2CCO)n(C)c1=O`, for which the Potency result is “inactive”.

Regarding `Cc1ccc(C2=NS(=O)(=O)N(C)C(C(=O)NC3CCCC3)=C2)cc1`, the Potency result is “inactive”.

Take `COCCN(C(=O)c1ccccc1OC)c1nnc(C)s1`: the Potency result was “inactive”.

For the compound `O=C(N/N=C/c1cccs1)c1ccco1`, the Potency entry is “inactive”.

In the case of `COc1ccc(N2CCN(S(=O)(=O)c3ccc4c(c3)NC(=O)CS4)CC2)cc1`, the Potency result is “inactive”.
